# Hits are enriched below; roughly 7.3% of the tested compounds scored in any of these assays.
# Rab9 promoter act = Rab9 promoter activation | Huh7 Rab9 promoter-luciferase reporter, luminescence, 24 h | Potency, µM (top dose mostly 9.22 µM), hits mostly activators | 320,000 tested, 2.8% active; note: nearly all actives have a fitted effect of over 60% in size
#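 Luminescence from Amplite-detected luciferase (10 minutes, ambient) reports Rab9 promoter activation. Before that, stable Rab9-luciferase Huh7 cells (1500/well, reduced-serum OP-MEM I plus 10% FBS) were exposed to compound for 24 hours at 37C.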
# NPC1 promoter act = activators of NPC1 promoter. Huh7 NPC1 promoter luciferase reporter, 24 h. Potency, µM (doses to about 9.22 µM), hits mostly activators. 320,000 tested, 2.4% active; note: nearly all actives have a fitted effect of over 60% in size
#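 Huh7 reporter cells (NPC1 promoter driving luciferase) are dosed with compound for 24 h at 37 °C, 5% CO2; luciferase detection reagent is then added and luminescence measured after 10 min at ambient temperature.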
# FLuc modulator = counter-screen for miR-21 project: firefly luciferase inhibitors or activators. P08659. purified FLuc, Km substrates, luminescence inhibition. Potency, µM (series often up to 57.5 µM), most hits filed as inhibitors. 360,000 tested, 6.9% active; note: nearly all actives have a fitted effect of over 55% in size
# Target sequence (P08659 whole entry, looked up): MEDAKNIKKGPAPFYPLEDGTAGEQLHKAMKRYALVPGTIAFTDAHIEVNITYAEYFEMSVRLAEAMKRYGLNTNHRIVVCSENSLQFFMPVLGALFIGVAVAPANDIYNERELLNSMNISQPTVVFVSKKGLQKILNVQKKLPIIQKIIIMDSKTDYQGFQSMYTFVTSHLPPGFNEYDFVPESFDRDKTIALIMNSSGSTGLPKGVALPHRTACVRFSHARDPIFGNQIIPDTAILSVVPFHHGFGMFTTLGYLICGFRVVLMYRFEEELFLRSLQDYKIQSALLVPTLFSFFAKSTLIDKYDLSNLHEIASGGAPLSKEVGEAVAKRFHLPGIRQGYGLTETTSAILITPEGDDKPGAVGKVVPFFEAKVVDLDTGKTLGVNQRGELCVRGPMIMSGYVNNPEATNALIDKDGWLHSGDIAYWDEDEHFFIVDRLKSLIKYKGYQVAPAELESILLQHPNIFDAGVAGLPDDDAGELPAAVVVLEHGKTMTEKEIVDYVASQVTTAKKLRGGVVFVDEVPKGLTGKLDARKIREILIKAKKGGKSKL
#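 Purified P. pyralis luciferase, 10 nM final, with Km-level 10 uM D-luciferin and 10 uM ATP in 50 mM Tris acetate pH 7.5, 10 mM Mg acetate, 0.01% Tween-20, 0.05% BSA; 6-point qHTS titration about 60 µM downward; luminescence read.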
# ELG1 genotox = induces genotoxicity in HEK293T cells with luciferase-tagged ELG1. 330,000 tested, 1.3% active. Potency, µM (highest dose often 46 µM), usual class: activators. HEK293T ELG1-luciferase reporter, luminescence, 16 h; note: nearly all actives have a fitted effect of over 60% in size
#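 HEK293T cells expressing luciferase-tagged ELG1 were exposed to compound or DMSO vehicle for 16 hr at 37 °C and 5% CO2. Luciferase activity was then measured with ONE-Glo after 30 min at room temperature.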
# SMN2 splice up = SMN2 splice variant enhancement | HEK293 SMN2-luciferase splicing reporter, luminescence, 30-36 h | Potency, µM (doses to about 46.1 µM), most hits filed as activators | 210,000 tested, 2.8% active | AID 1458; note: nearly all actives have a fitted effect of over 55% in size
#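 HEK293 cells carry an SMN2 minigene-luciferase reporter in which exon 7 inclusion puts luciferase in frame. Cells were seeded at 2000 cells/well, attached for 10-12 hours, then exposed to compounds for 30-36 hours at 37C before ONE-Glo luminescence.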
# uPA surface inh = cell surface uPA generation inhibition | 330,000 tested, 0.31% active | Potency, µM (titrated, usually from 38.3 µM), actives largely listed as inhibitors | cell surface uPA generation assay, qHTS; active = well fitted inhibition curve with a large enough effect; inconclusive = small, poorly fitted or top-dose-only effect; inactive = no such curve, though single readings can be large or run the other way; tested in mouse RAW 264.7 cells; note: nearly all actives have a fitted effect of over 55% in size
# Hits are given with their value; . = inactive; ? = inconclusive; / = not tested or not shown; [ ] = remark or other dose. Unless noted, calls come from the whole dose curve; as a rule, active = well fitted curve in the direction sought with a large enough effect; inconclusive = small, poorly fitted or top-dose-only effect, or another doubt; inactive = no such curve, though single readings can be large; an effect the other way counts as inactive or inconclusive.
SMILES,Rab9 promoter act,NPC1 promoter act,FLuc modulator,ELG1 genotox,SMN2 splice up,uPA surface inh
COc1ccc(Nc2cc(C(=O)NCc3ccco3)c3ccccc3n2)c(OC)c1,.,.,15.1µM,.,.,.
CC(=O)c1ccc(NC(=O)CSc2nc(N3CCOCC3)nc(N3CCOCC3)n2)cc1,.,.,.,18µM,/,.
O=C(COc1ccc(Cl)c2cccnc12)N1CCOCC1,.,.,.,.,/,.
COc1ccccc1C(=O)NNC(=S)NC(=O)c1sc2ccccc2c1Cl,.,.,.,.,.[1.84 µM],.
Cc1nn(C2CC(O)C(O)C(CO)O2)c(=O)[nH]c1=O (stereo not drawn),/,/,/,/,/,.
O=C(NC1CCCCC1)c1cc2cc(Br)ccc2o1,?,3.2µM,4.8µM,?,/,.
COc1cccc(NC(=O)C(=O)N/N=C(\C)CC(=O)Nc2ccc(NC(C)=O)cc2)c1,.,.,10.7µM,?,/,.
CC(=O)c1ccc(NC(=O)Nc2ccccc2)cc1,0.32µM,0.45µM,7.6µM,1.8µM,11µM,?
Cc1ccc(C)c(CNC(=O)c2ccc3c(c2)nc2n3CCOC2)c1,/,/,.,/,/,/
C/C(=N/OC(=O)C1CC12CCC2)c1ccc(Br)cc1 (stereo not drawn),.,.,6.7µM,.,.,.
CC1CCCN(C(=O)c2cc3ccc4cccnc4c3[nH]2)C1 (stereo not drawn),/,/,0.426µM,/,/,/
COC(=O)c1ccc(/C=C/c2ccc3cccc(OC(C)=O)c3n2)cc1,3.5µM,4µM,3.8µM,?,16µM,.
CCOC(=O)CSc1nc(-c2ccncc2)ccc1C#N,0.4µM,1.3µM,?,?,1.1µM,.
CCOC(=O)C1CCN(C2=NC(=O)/C(=C/c3ccccc3OC)S2)CC1,.,.,?,.,/,.
CCc1ccc(NC(=O)c2sc(-n3nc(C)c(CCC(C)C)c3C)nc2C)cc1,/,/,.,/,/,/
Cc1ccc(OCC(=O)Nc2ccccc2C(=O)OCc2cc(=O)n3ccsc3n2)cc1C,/,/,.,/,/,/
COc1ccc(C(=O)Cn2nnc(-c3cccs3)n2)cc1,2.8µM,?,9.5µM,.,.,.
Cc1ccc(C(=O)Oc2ccc(-c3nccc(-c4ccccn4)n3)cc2)cc1,.,?,.,10µM,?,.
Cc1ccc(C23CC4CC(CC(C(N)=O)(C4)C2)C3)cc1,.,.,.,.,/,.
Cc1ccc2c(c1)C(c1ccccc1)N(C(=O)c1ccc(S(=O)(=O)N3CCCC3)cc1)CC(=O)N2 (stereo not drawn),/,/,.,/,.,/
O=C(CSc1nnnn1-c1ccccc1)c1ccco1,?,?,17µM,?,.,.
CC(=O)Nc1ccccc1C(=O)C(=O)Nc1ccccc1,?,?,.,.,?,.
CCOc1cccc(C(=O)NC(=S)Nc2ccc3c(c2)OCCO3)c1,?,.,8.49µM,?,.,.
Cc1snc(SCC(=O)c2ccc(F)cc2)c1C#N,2.82µM,?,?,.,.,.
Cc1ccccc1-n1c(=O)c2c3c(sc2n2cnnc12)CCCC3,/,/,.,/,.,/
SMILES,Rab9 promoter act,NPC1 promoter act,FLuc modulator,ELG1 genotox,SMN2 splice up,uPA surface inh
O=c1oc2ccc(Br)cc2cc1-c1nc(-c2ccccc2)no1,/,/,.,/,.,/
COCCNC(=O)c1cc2cc(Br)cc(Br)c2oc1=O,.,.,.,.,.,.
COc1cccc(CNC(=O)C2CCN(c3nnc(-n4c(C)ccc4C)s3)CC2)c1OC,/,/,.,/,.,/
Nc1ccc(N=Nc2ccccc2)cc1[N+](=O)[O-],/,/,/,/,/,.
CN(C)c1ccc(/C=N/NC(=O)c2ccnn2C)cc1,0.5µM,2.5µM,5.4µM,?,/,.
CCc1ccc2oc(-c3ccc(OC)cc3)cc(=Nc3cccc(C(=O)O)c3)c2c1,3.2µM,?,5.4µM,4.1µM,?,.
CCn1c2ccccc2c2nc3cc(OC)c(OC)cc3nc21,.,.,8.49µM,.,/,.
O=C(Nc1nnc(C2CCCCC2)s1)c1ccco1,2µM,4µM,?,?,?,.
CC(C)(C)c1ccc(OC(=O)c2ccc3nsnc3c2)cc1,.,.,7.57µM,.,.,.
CCn1c(SCC(=O)Nc2ccccc2)nc2c([nH]c3ccccc32)c1=O,/,/,.,/,/,/
CCOC(=O)C1CCCN(C(=O)c2cc(-c3ccc(F)cc3)nc3ccccc23)C1 (stereo not drawn),.,.,15µM,.,.,.
S=c1[nH]c(-c2ccccc2)cn1/N=C/c1ccccc1Br,.,.,13.5µM,.,.,.
